Common to all, as to experiment: PBM; 200 nM protein, PBS
Settings in all cases: dsDNA, one strand shown

Assay [1] deals with T1, PAX4 (Homo sapiens, UniProt O43316 9-242, R200K).
T1 sequence: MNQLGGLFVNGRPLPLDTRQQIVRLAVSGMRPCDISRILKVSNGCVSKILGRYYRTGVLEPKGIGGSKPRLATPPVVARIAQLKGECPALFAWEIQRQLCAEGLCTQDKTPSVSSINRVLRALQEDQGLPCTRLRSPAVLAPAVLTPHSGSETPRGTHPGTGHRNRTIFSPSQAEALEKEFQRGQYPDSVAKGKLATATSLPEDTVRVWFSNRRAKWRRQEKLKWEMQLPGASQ

Assay [2] deals with T2, PAX4 (Homo sapiens, UniProt O43316 9-242, F177Y).
T2 sequence: T1 sequence with F169Y, K192R

Assay [3] deals with T3, PAX4 (Homo sapiens, UniProt O43316 9-242, R227W).
T3 sequence: T1 sequence with K192R, R219W

Assay [4] has as its target T4, PAX4 (Homo sapiens, UniProt O43316 9-242).
T4 sequence: T1 sequence with K192R

Assay [5] concerns the target T5, PAX4 (Homo sapiens, UniProt O43316 9-242, R200Q).
T5 sequence: T1 sequence with K192Q

Assay [6] concerns the target T6, PAX4 (Homo sapiens, UniProt O43316 9-242, F177V).
T6 sequence: T1 sequence with F169V, K192R

The target of assay [7] is CRX (Homo sapiens, UniProt O43186 26-111, R41L).
Assay [8] has as its target PRRX1 (Homo sapiens, UniProt P54821 80-166, F113S).
The target in assay [9] is HOXB6 (Homo sapiens, UniProt P17509 132-218, K202E).
In assay [10] the target is ALX3 (Homo sapiens, UniProt O95076 139-225, N203Q).
Assay [11] concerns the target ALX3 (Homo sapiens, UniProt O95076 139-225, N203S).
Assay [12] deals with PRRX1 (Homo sapiens, UniProt P54821 80-166).

Substitutions are numbered along the chain they refer to.

Chain of ALX3 (Homo sapiens, UniProt O95076 139-225, N203S) (O95076 139-225 N203S): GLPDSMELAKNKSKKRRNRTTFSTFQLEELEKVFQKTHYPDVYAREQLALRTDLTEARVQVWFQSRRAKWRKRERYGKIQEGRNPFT
Chain of PRRX1 (Homo sapiens, UniProt P54821 80-166, F113S) (P54821 80-166 F113S): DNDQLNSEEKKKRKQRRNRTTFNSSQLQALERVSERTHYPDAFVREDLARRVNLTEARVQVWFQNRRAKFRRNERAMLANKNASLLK
Chain of ALX3 (Homo sapiens, UniProt O95076 139-225, N203Q) (O95076 139-225 N203Q): as the sequence (O95076 139-225 N203S) above, with S65Q counted along it
Chain of CRX (O43186 26-111 R41L): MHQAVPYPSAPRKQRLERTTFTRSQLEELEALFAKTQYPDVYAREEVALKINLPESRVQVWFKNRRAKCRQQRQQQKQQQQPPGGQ
Chain of HOXB6 (P17509 132-218 K202E): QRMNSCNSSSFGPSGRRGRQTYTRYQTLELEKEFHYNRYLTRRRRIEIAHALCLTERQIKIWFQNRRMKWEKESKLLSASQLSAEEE
Chain of PRRX1 (Homo sapiens, UniProt P54821 80-166) (P54821 80-166): as the sequence (P54821 80-166 F113S) above, with S34F counted along it

For ATAATGCG, the binding signal in assay [1] is 11.6 upbm affinity estimate (log intensity, higher = more binding, comparable within an allelic series); in assay [2] it was 10.9 upbm affinity estimate (log intensity, higher = more binding, comparable within an allelic series); in assay [3], 10.9 upbm affinity estimate (log intensity, higher = more binding, comparable within an allelic series).

On to CGTATTAG, for which the binding signal in assay [1] was 11.8 upbm affinity estimate (log intensity, higher = more binding, comparable within an allelic series); in [4], 12.3 upbm affinity estimate (log intensity, higher = more binding, comparable within an allelic series); in assay [5], 11.4 upbm affinity estimate (log intensity, higher = more binding, comparable within an allelic series); in [6], 10.6 upbm affinity estimate (log intensity, higher = more binding, comparable within an allelic series); in [2] it was 11.1 upbm affinity estimate (log intensity, higher = more binding, comparable within an allelic series); in [3], 11.1 upbm affinity estimate (log intensity, higher = more binding, comparable within an allelic series). Besides, in assay [7], the binding signal was 10.6 upbm affinity estimate (log intensity, higher = more binding, comparable within an allelic series).

CCCGCGCG: the binding signal was 9.26 upbm affinity estimate (log intensity, higher = more binding, comparable within an allelic series) in assay [1]; 9.11 upbm affinity estimate (log intensity, higher = more binding, comparable within an allelic series) in [4]; 9.18 upbm affinity estimate (log intensity, higher = more binding, comparable within an allelic series) in [5]; 9.01 upbm affinity estimate (log intensity, higher = more binding, comparable within an allelic series) in [6]; 9.06 upbm affinity estimate (log intensity, higher = more binding, comparable within an allelic series) in assay [2]; 9.19 upbm affinity estimate (log intensity, higher = more binding, comparable within an allelic series) in assay [3].

Take AGGCCGCC: the binding signal in assay [1] is 9.08 upbm affinity estimate (log intensity, higher = more binding, comparable within an allelic series); in [4], 9.11 upbm affinity estimate (log intensity, higher = more binding, comparable within an allelic series); in assay [5], 9.15 upbm affinity estimate (log intensity, higher = more binding, comparable within an allelic series); in assay [6] it was 9.15 upbm affinity estimate (log intensity, higher = more binding, comparable within an allelic series); in assay [2], 9.1 upbm affinity estimate (log intensity, higher = more binding, comparable within an allelic series); in assay [3], 9.22 upbm affinity estimate (log intensity, higher = more binding, comparable within an allelic series).

With AAGCGCTT, the binding signal in [1] was 9.65 upbm affinity estimate (log intensity, higher = more binding, comparable within an allelic series); in assay [4] it was 9.81 upbm affinity estimate (log intensity, higher = more binding, comparable within an allelic series); in [5], 9.56 upbm affinity estimate (log intensity, higher = more binding, comparable within an allelic series); in assay [6], 9.61 upbm affinity estimate (log intensity, higher = more binding, comparable within an allelic series); in [2], 9.5 upbm affinity estimate (log intensity, higher = more binding, comparable within an allelic series); in assay [3] it was 9.68 upbm affinity estimate (log intensity, higher = more binding, comparable within an allelic series).

As for TATTTTAA, the binding signal is 11 upbm affinity estimate (log intensity, higher = more binding, comparable within an allelic series) in assay [1]; 11.2 upbm affinity estimate (log intensity, higher = more binding, comparable within an allelic series) in assay [4]; 11 upbm affinity estimate (log intensity, higher = more binding, comparable within an allelic series) in [5]; 10.6 upbm affinity estimate (log intensity, higher = more binding, comparable within an allelic series) in assay [2]; 10.6 upbm affinity estimate (log intensity, higher = more binding, comparable within an allelic series) in [3].

Consider GAATTAAC, for which the binding signal in [1] was 11.6 upbm affinity estimate (log intensity, higher = more binding, comparable within an allelic series); in assay [4] it was 12.2 upbm affinity estimate (log intensity, higher = more binding, comparable within an allelic series); in assay [5], 11.9 upbm affinity estimate (log intensity, higher = more binding, comparable within an allelic series); in [6], 10.4 upbm affinity estimate (log intensity, higher = more binding, comparable within an allelic series); in assay [2], 11 upbm affinity estimate (log intensity, higher = more binding, comparable within an allelic series); in assay [3] it was 10.8 upbm affinity estimate (log intensity, higher = more binding, comparable within an allelic series).

Regarding AGTGTTAG, the binding signal was 10.5 upbm affinity estimate (log intensity, higher = more binding, comparable within an allelic series) in [1]; 10.6 upbm affinity estimate (log intensity, higher = more binding, comparable within an allelic series) in [4]; 9.92 upbm affinity estimate (log intensity, higher = more binding, comparable within an allelic series) in assay [6]; 10 upbm affinity estimate (log intensity, higher = more binding, comparable within an allelic series) in [2]; 10.1 upbm affinity estimate (log intensity, higher = more binding, comparable within an allelic series) in [3].

Turning to CATGTTAG, the binding signal in assay [1] is 10.7 upbm affinity estimate (log intensity, higher = more binding, comparable within an allelic series); in assay [4] it was 10.8 upbm affinity estimate (log intensity, higher = more binding, comparable within an allelic series); in [5] it was 10.7 upbm affinity estimate (log intensity, higher = more binding, comparable within an allelic series); in assay [6] it was 10.1 upbm affinity estimate (log intensity, higher = more binding, comparable within an allelic series); in [2] it was 10.2 upbm affinity estimate (log intensity, higher = more binding, comparable within an allelic series); in assay [3], 10.3 upbm affinity estimate (log intensity, higher = more binding, comparable within an allelic series).

Take ATAATTTA: the binding signal in assay [8] is 11.2 upbm affinity estimate (log intensity, higher = more binding, comparable within an allelic series); in assay [9], 10 upbm affinity estimate (log intensity, higher = more binding, comparable within an allelic series); in [10] it was 8.61 upbm affinity estimate (log intensity, higher = more binding, comparable within an allelic series); in [6], 10.8 upbm affinity estimate (log intensity, higher = more binding, comparable within an allelic series); in [2], 11 upbm affinity estimate (log intensity, higher = more binding, comparable within an allelic series); in assay [3], 11 upbm affinity estimate (log intensity, higher = more binding, comparable within an allelic series). Further, the binding signal in assay [11] is 8.73 upbm affinity estimate (log intensity, higher = more binding, comparable within an allelic series); in assay [12], 13.2 upbm affinity estimate (log intensity, higher = more binding, comparable within an allelic series).

CGTTGGCC: the binding signal in assay [1] is 9.3 upbm affinity estimate (log intensity, higher = more binding, comparable within an allelic series); in assay [4], 9.3 upbm affinity estimate (log intensity, higher = more binding, comparable within an allelic series); in [5], 9.53 upbm affinity estimate (log intensity, higher = more binding, comparable within an allelic series); in assay [6], 9.43 upbm affinity estimate (log intensity, higher = more binding, comparable within an allelic series); in assay [2], 9.4 upbm affinity estimate (log intensity, higher = more binding, comparable within an allelic series); in [3], 9.45 upbm affinity estimate (log intensity, higher = more binding, comparable within an allelic series).

(Values after article PMC11006913.)
